Laboratory results: PubChem BioAssay (NCATS)
Records with an inconclusive call do not appear. Active and inactive are the calls of the source. The call rests on the fitted dose curve.

These compounds were tested against Estrogen receptor (Homo sapiens) (UniProt P03372) (assay: qHTS assay for small molecule agonists of estrogen receptor alpha signaling (AID 588514;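 further: 0% = vehicle only and 100% = reference agonist; nearly all actives have a fitted effect of over 70% in size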)). Conditions: ER-alpha-UAS-bla HEK293, beta-lactamase ratio, 18 h; series mostly up to 76.8 µM; activation: at the top concentration.
Sequence of Estrogen receptor (Homo sapiens) (P03372 whole entry, looked up): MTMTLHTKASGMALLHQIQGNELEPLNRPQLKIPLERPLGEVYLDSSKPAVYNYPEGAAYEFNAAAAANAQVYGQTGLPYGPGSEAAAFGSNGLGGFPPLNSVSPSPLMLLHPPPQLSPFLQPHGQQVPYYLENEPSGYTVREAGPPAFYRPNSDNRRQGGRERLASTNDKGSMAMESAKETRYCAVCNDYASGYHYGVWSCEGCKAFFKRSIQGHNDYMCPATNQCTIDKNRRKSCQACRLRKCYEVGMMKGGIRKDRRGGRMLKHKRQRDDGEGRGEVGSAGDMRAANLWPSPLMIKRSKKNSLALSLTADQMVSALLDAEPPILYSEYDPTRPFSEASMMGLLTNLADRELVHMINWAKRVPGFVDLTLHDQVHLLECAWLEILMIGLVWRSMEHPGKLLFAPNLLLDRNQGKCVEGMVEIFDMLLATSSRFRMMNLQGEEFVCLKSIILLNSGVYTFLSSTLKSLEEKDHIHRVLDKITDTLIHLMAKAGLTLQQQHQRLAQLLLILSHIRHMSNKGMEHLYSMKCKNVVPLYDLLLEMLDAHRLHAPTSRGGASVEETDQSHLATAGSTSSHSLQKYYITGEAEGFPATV
Source text: NIH Chemical Genomics Center [NCGC]
U.S. Environmental Protection Agency [EPA]
National Institutes of Environmental Health Sciences [NIEHS]
National Toxicology Program [NTP]
Estrogen receptor alpha (ER-alpha) is an important member of nuclear hormone receptors. ER-alpha plays important role in breast cancer as well as in other women's health issues. The majority of breast cancers is estrogen receptor (ER) positive and depends on estrogen for growth. There is also growing concern for some of environmental chemicals which may contribute the increasing the incidence of breast cancer. Therefore, it is important to understand the effect of environmental chemicals in ER-alpha signaling pathway.
NCGC Assay Protocol Summary
Using a beta-lactamase reporter-gene under control of the ER response element, a cell-based assay [ER-alpha-UAS-bla GripTiteTM cell-Based Assay from Invitrogen] was used to measure ER-alpha signaling pathway in agonist mode. ER-alpha-UAS-bla-GripTite HEK 293 cells were used with assay medium containing 2% charcoal/dextran treated FBS, 0.1 mM NEAA and 1 mM sodium pyruvate. Cells were cultured in this assay medium overnight in the flasks before the assay. The assay was performed in clear bottom black Greiner 1536-well plates. 17-beta-estradiol was used as a positive control in the screen. Library compounds were measured for their ability to either stimulate the reporter gene activity. Compounds were screened in a titration series in 1536-well format. […] Data was normalized relative to 17-beta-estradiol control (20 nM, 100%), and DMSO only wells (basal, 0%). Concentration-response titration points for each compound were fitted to the Hill equation yielding concentrations of half-maximal stimulation (EC50) and maximal response (efficacy) values.
qHTS protocol for ER-alpha beta-lactamase assay in agonist mode
[Step] [Parameter] [Value] [Description]
1. Reagent; 6 uL; 5000 cells/well
2. Incubation; 37 C for 4 hrs
4. Controls (17-beta-estradiol); 23 nL
- Dose response, start 1uM, 1:3 dilutions with duplicates
- Two columns with 20 and 0.5 nM (final) concentration.
5. Incubation; 37 C for 18 hrs
6. Detection reagent; 1 uL of CCF4-dye
7. Incubation; RT for 2 hrs
8. Detection; Fluorescence; Envision plate reader or Acumen plate reader

Row | Structure (SMILES) | activation | Potency
1 | CCCCCCCCCCCCCO | 6.23% (inactive) | –
2 | CCCCOCCOCCOC(C)=O | 0.4% (inactive) | –
3 | C1CCC2(CCCCO2)OC1 | -1.48% (inactive) | –
4 | O=C(O)C(c1ccc(Cl)cc1)c1ccc(Cl)cc1 | 2.11% (inactive) | –
5 | O=C(O)C(Oc1ccc(Cl)cc1)Oc1ccc(Cl)cc1 | -7.03% (inactive) | –
6 | O=C(c1ccc(Cl)cc1)c1ccc(Cl)cc1 | -8.99% (inactive) | –
7 | Cl[Si](Cl)(c1ccccc1)c1ccccc1 | 5.48% (inactive) | –
8 | CC(Cl)(Cl)C(=O)OCCOc1cc(Cl)c(Cl)cc1Cl | -3.32% (inactive) | –
9 | COC(=O)c1ccccc1S(=O)(=O)NC(=O)Nc1nc(OC(F)F)cc(OC(F)F)n1 | -1.99% (inactive) | –
10 | CCCCOCCOCCO | 11.7% (inactive) | –
11 | C[N+](C)(C)CC(O)CCl (stereo not given) | 3.54% (inactive) | –
12 | C/C=C/C=C/CCCCCCCO | 4.74% (inactive) | –
13 | C=CCOC(=O)CC(C)C | 3.32% (inactive) | –
14 | CCCCNS(=O)(=O)c1ccccc1 | 6.86% (inactive) | –
15 | Cc1ccc(N=Nc2c(O)ccc3ccccc23)c(C)c1 | 6.6% (inactive) | –
16 | O=c1n(CCO)c(=O)n(CCO)c(=O)n1CCO | 6.15% (inactive) | –
17 | Nc1nc(N)nc(-c2ccccc2)n1 | -0.0766% (inactive) | –
18 | O=C(O)c1ccc(C(=O)O)c(C(=O)O)c1 | -0.0326% (inactive) | –
19 | O=[N+]([O-])C(CO)(CO)CO | -0.873% (inactive) | –
20 | C=CC(=O)NC(C)(C)CS(=O)(=O)O | -2.32% (inactive) | –

Row | Structure (SMILES) | activation | Potency
21 | CC(C)OB(OC(C)C)OC(C)C | -1.08% (inactive) | –
22 | CCCCC(CC)COP(=O)(O)OCC(CC)CCCC (stereo not given) | -4.27% (inactive) | –
23 | C[Si]1(C)O[Si](C)(C)O[Si](C)(C)O[Si](C)(C)O[Si](C)(C)O1 | 4.75% (inactive) | –
24 | CCOC(=O)C1=NN(c2ccc(Cl)cc2Cl)C(C)(C(=O)OCC)C1 (stereo not given) | 0.148% (inactive) | –
25 | CCc1cccc(C)c1N(C(=O)CS(=O)(=O)O)[C@@H](C)COC | 1.27% (inactive) | –
26 | O=C=NCCCCCCN=C=O | -2.49% (inactive) | –
27 | NN(c1ccccc1)c1ccccc1 | -0.207% (inactive) | –
28 | COC(=O)c1cccc(C)c1S(=O)(=O)NC(=O)Nc1nc(OCC(F)(F)F)nc(N(C)C)n1 | -4.34% (inactive) | –
29 | CSc1ccc(Cl)cc1 | -2.09% (inactive) | –
30 | CC(C)CCCCCOC(=O)CS | 1.46% (inactive) | –
31 | C=C[Si](OCCOC)(OCCOC)OCCOC | 0.552% (inactive) | –
32 | C=CC(=O)OCC[N+](C)(C)C | 4.01% (inactive) | –
33 | COC(=O)c1ccccc1C(=O)O | -7.92% (inactive) | –
34 | COC(=O)c1cccc(C(=O)OC)c1 | 9.28% (inactive) | –
35 | CCCCCCCCCCO | – | inactive
36 | CC(C)c1ccc(C(C)C)cc1 | -1.37% (inactive) | –
37 | C=C(C)C(=O)OCCCCCCCCCCCCCCCC | -4.35% (inactive) | –
38 | CC(C)(C)c1cccc(C(C)(C)C)c1O | -7.42% (inactive) | –
39 | CC(C)c1ccc2cc(C(C)C)ccc2c1 | 4.09% (inactive) | –
40 | CC(C)Cc1c(C(=O)O)c(C(F)F)nc(C(F)(F)F)c1C1=NCCS1 | 3.7% (inactive) | –
